D2 ag-1: agonists of human D2 dopamine receptor | P14416 | HEK293 T-REx D2 cells, calcium flux agonist mode | activation, % at 2 µM | actives 0.53% (n = 340,000) | AID 485358;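 active = activation over 3 SD above normal in the single-dose calcium agonist read, cut at about 30% in these data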
Target sequence (P14416 whole entry, looked up): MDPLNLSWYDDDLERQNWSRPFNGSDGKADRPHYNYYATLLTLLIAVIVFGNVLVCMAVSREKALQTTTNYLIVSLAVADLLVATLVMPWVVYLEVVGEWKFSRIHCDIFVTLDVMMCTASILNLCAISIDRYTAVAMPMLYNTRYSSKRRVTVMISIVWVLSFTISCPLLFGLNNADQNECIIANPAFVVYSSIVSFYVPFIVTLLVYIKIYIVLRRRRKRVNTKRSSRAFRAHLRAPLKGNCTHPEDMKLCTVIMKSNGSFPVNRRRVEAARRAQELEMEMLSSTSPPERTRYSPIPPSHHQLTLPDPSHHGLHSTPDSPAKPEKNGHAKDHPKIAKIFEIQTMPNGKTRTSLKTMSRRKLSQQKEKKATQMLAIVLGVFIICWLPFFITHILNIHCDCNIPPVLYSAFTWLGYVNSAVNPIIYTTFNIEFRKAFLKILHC
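HEK293 Trex D2 cells, tetracycline-induced, o/n 30 C 5% CO2; no-wash Ca dye, RT 30–90 min; 10-cycle baseline, 23 nl cpd added, kinetic Ca read 180 s; agonist hits = positive Ca response.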
D2 PAM-1: positively modulates the human D2 dopamine receptor allosterically. P14416. HEK293 T-REx D2, calcium flux, EC20 dopamine potentiation. potentiation, % at 10 µM. actives 0.34% (n = 340,000);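 active = potentiation over 3 SD above the plate norm, cut at about 30% in these data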
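Cells plated with tetracycline inducer and held overnight at 30 C; calcium dye loaded 30–90 min at room temperature; baseline taken, compound added and read 180 s; EC20 dopamine then added and read 180 s.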
D2 ag-2: agonists of human D2 dopamine receptor (beta-arrestin). P14416. DiscoveRx PathHunter D2 beta-arrestin, luminescence, 90 min; 100% = 57 uM dopamine signal. activation, % (test concentration not listed). actives 0.084% (n = 360,000). AID 624465; in the data active = activation above about 40%
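DiscoveRx PathHunter D2 beta-arrestin cells (2,100/well) attached overnight, then compound-stimulated 90 min at 37 C in HBSS/10 mM HEPES/0.1% Tween-20 buffer; beta-galactosidase complementation read by luminescence after 1 h at ambient temperature. Dopamine 57 uM final (EC100) as control.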
D2 PAM-2: potentiates the human D2 dopamine receptor allosterically. DiscoveRx D2 beta-arrestin cells, luminescence, 90 min; 100% = 57 uM dopamine signal. potentiation, % (test concentration not listed). actives 0.23% (n = 360,000); in the data active = potentiation above about 50%
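PathHunter D2 cells, attached overnight at 37 deg C, received compound in DMSO plus dopamine at EC20 (50 nM final) for 90 min at 37 deg C. Beta-arrestin recruitment was read as luminescence after 1 h with detection reagent at ambient temperature.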
D2 antagonist: antagonists of human D2 dopamine receptor; P14416; HEK293 TREx D2 cells, calcium flux, dopamine EC80; inhibition, % at 10 µM; actives 2% (n = 340,000); AID 485344; in the data active = inhibition above about 30%; inactive = below that, where a call was filed
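Tetracycline-induced HEK293 T-REx cells expressing D2 force-coupled to calcium signalling were dye-loaded, exposed to compound for 180 s, then challenged with an EC80 of dopamine; calcium flux was followed kinetically for a further 180 s.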
A number is an active result. Sampled rows, rich in hits. Any-hit rate of the full collection: about 2.4%.

`Cc1cccnc1NC(=O)CSc1nnc(Cc2ccccc2)o1` gave D2 ag-1 inactive, D2 PAM-1 inactive, D2 ag-2 inactive, D2 PAM-2 inactive and D2 antagonist 44.4.
For COc1cccc(OC)c1OCCNCC1COc2ccccc2O1 (stereo unspecified) the results were D2 ag-2 inactive and D2 PAM-2 inactive.
Screening Cc1cc(Br)cn2c(Cc3ccsc3)c(C(C)(C)C)nc12 returned D2 ag-2 inactive and D2 PAM-2 inactive.
Screening COc1ccc(-c2cc(C#N)nc(N3CCN(C)CC3)n2)cc1 returned D2 ag-1 inactive, D2 PAM-1 inactive, D2 ag-2 inactive, D2 PAM-2 inactive and D2 antagonist 55.0.
For CN(C)S(=O)(=O)c1ccc(NC(=O)N2CCN(c3ccccc3)CC2)cc1 the results were D2 ag-1 inactive, D2 PAM-1 inactive, D2 ag-2 inactive, D2 PAM-2 inactive and D2 antagonist inactive.
For COc1ccc(-c2cc3ccccc3n2CC(O)CN2CCCCC2)cc1 (stereo unspecified) the results were D2 ag-1 inactive, D2 PAM-1 inactive, D2 ag-2 inactive, D2 PAM-2 inactive and D2 antagonist 42.9.
Screening Cc1ccc(-n2c(=O)c3ccc(C(=O)NCc4ccccc4Cl)cc3n(Cc3cccc(F)c3)c2=O)cc1 returned D2 ag-1 inactive and D2 PAM-1 inactive.
NC(=O)c1noc(C(=O)N(CC(=O)NC2CCCC2)Cc2ccc3c(c2)OCO3)c1N was read as D2 ag-1 inactive, D2 PAM-1 inactive, D2 ag-2 inactive, D2 PAM-2 inactive and D2 antagonist 36.7.
Screening CCOC(=O)c1c(C)n(-c2ccc(C)cc2)c2ccc(OCC(O)CNCC3CCCO3)cc12 (stereo unspecified) returned D2 ag-1 inactive, D2 PAM-1 inactive, D2 ag-2 inactive, D2 PAM-2 inactive and D2 antagonist inactive.
`Cc1ccc(C(=O)OCC(=O)N(C)c2ccccc2)c(C)c1` gave D2 ag-1 inactive, D2 PAM-1 inactive, D2 ag-2 inactive, D2 PAM-2 inactive and D2 antagonist inactive.
`COc1ccc2c(c1)c1c(c(=O)n(Cc3ccccc3)c(=O)n1CC(=O)Nc1ccccc1OC)n2C` gave D2 ag-1 inactive and D2 PAM-1 inactive.
For Cc1ccc(S(=O)(=O)N(C)C)cc1NC(=O)CN1CCCC1 the results were D2 ag-1 inactive, D2 PAM-1 inactive, D2 ag-2 inactive, D2 PAM-2 inactive and D2 antagonist inactive.
`Cc1c(-c2cccc(NC(=O)Nc3ccccc3)c2)nc2ncccn12` gave D2 ag-1 inactive and D2 PAM-1 inactive.
For CN1C(=O)C(N=Nc2ccccc2C(=O)O)N(C)C1=S (stereo unspecified) the results were D2 ag-1 inactive, D2 PAM-1 inactive, D2 ag-2 inactive, D2 PAM-2 inactive and D2 antagonist 40.1.
CCN(CC)CCN1C(=O)C(=O)/C(=C(/O)c2ccc(Cl)cc2)C1c1ccncc1 (stereo unspecified) was read as D2 ag-1 inactive, D2 PAM-1 inactive, D2 ag-2 inactive, D2 PAM-2 inactive and D2 antagonist 40.2.
Screening COc1ccc(S(=O)(=O)NCc2cccnc2)cc1 returned D2 ag-1 inactive, D2 PAM-1 inactive, D2 ag-2 inactive, D2 PAM-2 inactive and D2 antagonist inactive.
`COc1cc(Cl)c(C)cc1NC(=O)CC1SC(N2CCOCC2)=NC1=O` (stereo unspecified) gave D2 ag-1 inactive, D2 PAM-1 inactive, D2 ag-2 inactive, D2 PAM-2 inactive and D2 antagonist 99.
For Cc1cc(C)cc(NC(=O)C(=O)NCC(c2cccnc2)N2CCc3ccccc3C2)c1 (stereo unspecified) the results were D2 ag-1 inactive and D2 PAM-1 inactive.
Screening Nc1ccc(/C=C/C(=O)c2cccs2)cc1 returned D2 ag-1 inactive, D2 PAM-1 inactive, D2 ag-2 inactive, D2 PAM-2 inactive and D2 antagonist 60.
